# Data from PubChem BioAssay (NCATS).
# Records with an inconclusive call do not appear. Where a call stands in place of a potency, no number is given. The source made the active and inactive calls. Unless noted, calls follow the shape of the full dose curve.
# Key:
# [1] = Validation screen for inhibitors of Lassa infection (AID 463096); also: potency is read from the fitted curve at half-maximal effect
# [2] = Inducers of the Endoplasmic Reticulum Stress Response (ERSR) in human glioma: Validation (AID 504836; active = well fitted curve in the direction sought with a large enough effect)
# Outline: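 Stably transfected U87-MG human glioma cells carrying a GRP78-based luminescent sensor were seeded at 1000 cells/well, pin-dosed with compounds and incubated 16 h. Luciferase reagent was then added, and end-point luminescence was read after 10 min at room temperature.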
# [3] = qHTS for Inhibitors of the Functional Ribonucleoprotein Complex (vRNP) of Lassa (LASV) Arenavirus: LASV Primary Screen - GLuc reporter signal (AID 1347082; calls by dose curve; tested in HEK293 reporter line; also: series mostly up to about 57 µM; nearly all actives have a fitted effect of over 60% in size)
# [4] = qHTS for Inhibitors of the Functional Ribonucleoprotein Complex (vRNP) of Lassa (LASV) Arenavirus: Viability assay - alamar blue signal for LASV Primary Screen (AID 1347083; calls by dose curve; tested in HEK293 reporter line; also: series mostly up to about 57 µM; nearly all actives have a fitted effect of over 80% in size)
# [5] = qHTS for Inhibitors of the Functional Ribonucleoprotein Complex (vRNP) of Lymphocytic Choriomeningitis Arenaviruses (LCMV): Viability assay - alamar blue signal for LCMV Primary Screen (AID 1347085; calls by dose curve; tested in HEK293 reporter line; also: series mostly up to about 57 µM; nearly all actives have a fitted effect of over 80% in size)
# [6] = biological target: Nucleoprotein (Lymphocytic choriomeningitis virus (strain Armstrong)) (UniProt P09992); test: qHTS for Inhibitors of the Functional Ribonucleoprotein Complex (vRNP) of Lymphocytic Choriomeningitis Arenaviruses (LCMV): LCMV Primary Screen - GLuc reporter signal (AID 1347086); also: series mostly up to about 57 µM; nearly all actives have a fitted effect of over 70% in size
# Nucleoprotein (Lymphocytic choriomeningitis virus (strain Armstrong)), sequence (P09992 whole entry, looked up): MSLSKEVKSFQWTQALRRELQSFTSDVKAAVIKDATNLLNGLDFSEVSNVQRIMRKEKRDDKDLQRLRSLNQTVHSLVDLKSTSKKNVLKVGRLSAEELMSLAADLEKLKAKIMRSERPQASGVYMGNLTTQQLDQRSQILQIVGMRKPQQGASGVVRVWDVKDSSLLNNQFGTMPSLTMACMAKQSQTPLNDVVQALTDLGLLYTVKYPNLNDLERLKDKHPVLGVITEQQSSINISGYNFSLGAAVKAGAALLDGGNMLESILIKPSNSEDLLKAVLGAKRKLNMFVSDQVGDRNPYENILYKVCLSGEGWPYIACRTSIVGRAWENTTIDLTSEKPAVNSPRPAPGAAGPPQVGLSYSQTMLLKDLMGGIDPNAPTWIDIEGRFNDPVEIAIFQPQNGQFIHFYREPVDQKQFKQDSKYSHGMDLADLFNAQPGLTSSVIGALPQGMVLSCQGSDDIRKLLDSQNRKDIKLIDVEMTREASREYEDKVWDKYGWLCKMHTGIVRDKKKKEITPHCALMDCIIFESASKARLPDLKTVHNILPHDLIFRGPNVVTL
Compound,Potency [1],outcome [2],Potency [3],Potency [4],Potency [5],Potency [6]
CC1=C(C(=O)O)N2C(=O)[C@@H](NC(=O)C(N)C3=CCC=CC3)[C@H]2SC1 (some centres not stated),inactive,inactive,inactive,inactive,inactive,inactive
CC(C)C[C@H](NC(=O)[C@H](O)[C@H](N)Cc1ccccc1)C(=O)O,inactive,inactive,inactive,inactive,inactive,inactive
CC1CCN(CC[C@H]2CCCN2S(=O)(=O)c2cccc(O)c2)CC1,inactive,inactive,inactive,inactive,inactive,inactive
CC(C)(C)NCC(O)COc1cccc2[nH]c(=O)[nH]c12 (configuration not stated),inactive,inactive,inactive,inactive,inactive,inactive
CN1C2CCC1CC(OC(c1ccccc1)c1ccccc1)C2 (configuration not stated),10 µM (active),inactive,inactive,inactive,inactive,inactive
C=CC1(C)CC(=O)C2(O)C(C)(O1)C(OC(C)=O)C(O)C1C(C)(C)CCC(O)C12C (configuration not stated),inactive,inactive,inactive,inactive,inactive,inactive
COc1cccc(OC)c1OCCNCC1COc2ccccc2O1 (configuration not stated),inactive,inactive,inactive,inactive,inactive,inactive
N=S(=O)(O)Cc1noc2ccccc12,inactive,inactive,inactive,inactive,inactive,inactive
NCCC1CCCC(CCN)N1 (configuration not stated),inactive,inactive,inactive,inactive,inactive,inactive
O=C(O)[C@H]1NCCC[C@H]1C(=O)O,inactive,inactive,inactive,inactive,inactive,inactive
O=C(O)C1CCCNC1 (configuration not stated),inactive,inactive,inactive,inactive,inactive,inactive
Cc1ccccc1CNc1ncnc2c1ncn2C1OC(CO)C(O)C1O (configuration not stated),inactive,inactive,inactive,inactive,inactive,inactive
CCCCCCCCCCCCCCCCCCNC(=O)OCC(COP(=O)([O-])OCC[n+]1ccsc1)OC (configuration not stated),inactive,inactive,inactive,inactive,inactive,inactive
CN1CCc2cc(O)c(O)cc2C(c2ccccc2)C1 (configuration not stated),inactive,inactive,inactive,inactive,inactive,inactive
CN1C2CCC1CC(OC(=O)c1c[nH]c3ccccc13)C2 (configuration not stated),inactive,inactive,inactive,inactive,inactive,inactive
CCCCCCCCCCCCCCCC(=O)OC(CC(=O)O)C[N+](C)(C)C (configuration not stated),inactive,inactive,inactive,inactive,inactive,inactive
Oc1ccc(C2CNCc3sccc32)cc1O (configuration not stated),inactive,inactive,inactive,inactive,inactive,inactive
